In PubChem BioAssay (EPA / NIEHS):
Calls of active or inactive are those of the source. The calls were made as follows: active = hit-call score of the fitted dose curve at least 0.9, where 1 is the maximum; inactive = score below 0.9.

Assay: ATG_Sox_CIS: Attagene CIS-FACTORIAL HepG2 Assay for human SRY-box transcription factor (SOX) (AID 2282960)
Conditions: HepG2 Attagene cis-factorial SOX reporter, mRNA; actives raise or lower the signal
Description: ATG_CIS is a cell-based, multiplexed-readout assay that uses HepG2, a human liver cell line, with measurements taken at 24 hours after chemical dosing in a 24-well plate.ATG_Sox_CIS is one of 52 assay component(s) measured or calculated from the ATG_CIS assay. It is designed to make measurements of mRNA induction, a form of inducible reporter, as detected with fluorescence intensity signals by Reverse transcription polymerase chain reaction (RT-PCR) and Capillary electrophoresis technology.Data from the assay component ATG_Sox_CIS was analyzed into 1 assay endpoint. This assay endpoint, ATG_Sox_CIS, was analyzed with bidirectional fitting relative to DMSO as the negative control and baseline of activity. Using a type of inducible reporter, measures of mRNA for gain or loss-of-signal activity can be used to understand the reporter gene at the transcription factor-level as they relate to the gene SOX1. Furthermore, this assay endpoint can be referred to as a primary readout, because this assay has produced multiple assay endpoints where this one serves a reporter gene function. To generalize the intended target to other relatable targets, this assay endpoint is annotated to the dna binding intended target family, where the subfamily is HMG box protein.
Human liver HepG2 cells are transiently transfected with multiple reporter transcription units (MRTUs) in 6-well plates using FuGene 6 reagent (Roche; 3 ml FuGene/1 mg DNA). The MRTU constructs are regulated by a cis-regulating element (promoter). […] A major difference between the CIS and TRANS system is that in CIS activities of endogenous TFs are measured, whereas the TRANS assay evaluates changes in activities of exogenous, chimeric NR-Gal4 proteins. […] At the end of 24 hour incubation, total RNA was isolated using TriZol reagent (Invitrogen). The isolated RNA is then reverse-transcribed using oligo(dT) primer and Mo-MLV reverse transcriptase (Invitrogen) with DNAse I (Ambion) treatment for 30 min. The one-tenth of the produced cDNA was amplified by PCR using Taq DNA polymerase (Invitrogen) and two reporter sequence-specific primers. The PCR products were fluorescently labeled by primer extension with 6-arboxyfluorescein (6-FAM) 5'-labeled reporter sequence-specific primer (2 min at 95 C, 20 s at 68 C and 10 min at 72 C) and these products were digested with 5U of HpaI (New England Biolabs) for 2h at 37 C. The fragments were purified using Qiaquick PCR columns (Qiagen), analyzed on an ABI 3130xL genetic analyzer (Applied Biosystems) with peak positions identified by using a set of X-rhodamine (ROX)-labeled MapMarker1000 molecular weight standards (BioVentures). The raw capillary electrophoresis data was processed using Attagraph software (Attagene).

Compound | outcome | AC50
CC(C)CCCCCCOC(=O)c1ccc(C(=O)OCCCCCCC(C)C)c(C(=O)OCCCCCCC(C)C)c1 | inactive | 
Cc1ccc(O)cc1 | inactive | 
CC(C)CCCCCCCOC(=O)CCCCC(=O)OCCCCCCCC(C)C | inactive | 
CCc1cc(SCc2sc(-c3ccc(C(F)(F)F)cc3)nc2CN2CCN(c3ccc(OC)cc3)CC2)ccc1OCC(=O)O | inactive | 
CC1(C)C(=O)N(Br)C(=O)N1Br | inactive | 
CCOc1cccc(-n2cc(C(=O)N3CCN(c4cc(C(=O)O)c5ccccc5c4)CC3)nc2-c2ccc(C)cc2)c1 | inactive | 
CCOC(=O)c1ccc(C2CCC(NC[C@H](O)COc3ccc(O)c(NS(C)(=O)=O)c3)CC2)cc1 (stereo not given in full) | inactive | 
Nc1nc2ncc(CNc3ccc(C(=O)N[C@@H](CCC(=O)O)C(=O)O)cc3)nc2c(=O)[nH]1 | inactive | 
COC(=O)CC(=O)OC | inactive | 
CC(C)=CCCC(C)CCO (stereo not given) | inactive | 
O=c1[nH]c2ccc(S(=O)CCN3CCC(Cc4ccc(F)cc4)CC3)cc2o1 (stereo not given) |  | 66.5 µM (active)
CCCCCCc1ccc(O)cc1O | inactive | 
C=CC(=C)CCC=C(C)C | inactive | 
Cc1ccc(C)c(O)c1 | inactive | 
COC(=O)c1c(Cl)c(Cl)c(C(=O)OC)c(Cl)c1Cl | inactive | 
Cc1c(-c2cccnc2)c2ccccc2n1CCCCC(=O)O | inactive | 
O=C(NS(=O)(=O)/C=C/c1ccccc1)c1ccc(F)cc1Cl | inactive | 
O=c1n(CC2CO2)c(=O)n(CC2CO2)c(=O)n1CC1CO1 (stereo not given) |  | 65.2 µM (active)
COc1cccc(-c2ccc(/C=C\CN3CCCCCC3)cc2Cl)c1 | inactive | 
CCCCC(CC)COC(=O)c1ccc(C(=O)OCC(CC)CCCC)cc1 (stereo not given) | inactive | 

Compound | outcome | AC50
CC(C)c1cccc(C(C)C)c1N1C(=O)c2ccc(O)cc2C1=O |  | 122 µM (active)
C1N2CN3CN1CN(C2)C3 | inactive | 
CCN(C(=O)c1cc(C)cc(OC[C@H](C)Nc2ccncc2)c1)C(C)C | inactive | 
CC(C)=CCC/C(C)=C/CO | inactive | 
CCOC(=O)CC(CC(=O)OCC)(OC(C)=O)C(=O)OCC | inactive | 
CCCCCCCCO | inactive | 
CC(C)=CCC/C(C)=C\CO | inactive | 
O=C(OC[C@H]1O[C@@H](OC(=O)c2cc(O)c(O)c(OC(=O)c3cc(O)c(O)c(O)c3)c2)[C@H](OC(=O)c2cc(O)c(O)c(OC(=O)c3cc(O)c(O)c(O)c3)c2)[C@@H](OC(=O)c2cc(O)c(O)c(OC(=O)c3cc(O)c(O)c(O)c3)c2)[C@@H]1OC(=O)c1cc(O)c(O)c(OC(=O)c2cc(O)c(O)c(O)c2)c1)c1cc(O)c(O)c(OC(=O)c2cc(O)c(O)c(O)c2)c1 | inactive | 
CC[C@H]1OC(=O)[C@H](C)[C@@H](O[C@H]2C[C@@](C)(OC)[C@@H](O)[C@H](C)O2)[C@H](C)[C@@H](O[C@@H]2O[C@H](C)C[C@H](N(C)C)[C@H]2O)[C@](C)(O)C[C@@H](C)C(=O)[C@H](C)[C@@H](O)[C@]1(C)O | inactive | 
CC(=O)c1ccc2c(c1)[C@H](NC(=O)c1ccc(F)cc1)[C@@H](O)C(C)(C)O2 | inactive | 
COC(=O)c1ccccc1O | inactive | 
O=C(O)c1cc(N=Nc2ccc(S(=O)(=O)Nc3ccccn3)cc2)ccc1O | inactive | 
Cn1c(=O)c2c(ncn2C)n(C)c1=O | inactive | 
CC[C@H]1CC[C@H](NCc2cc3c(cc2OC)[C@H]2C[C@H]2C(=O)N3C)[C@H](c2ccccc2)N1 | inactive | 
O=C(CCCCCCCCc1cccnc1)N1CCC(C=C(c2ccccc2)c2ccccc2)CC1 | inactive | 
Cc1ccc(S(=O)(=O)O)cc1C | inactive | 
CC(=O)OC[C@H]1O[C@@](COC(C)=O)(O[C@H]2O[C@H](COC(C)=O)[C@@H](OC(C)=O)[C@H](OC(C)=O)[C@H]2OC(C)=O)[C@@H](OC(C)=O)[C@@H]1OC(C)=O | inactive | 
CC(O)CN(CCN(CC(C)O)CC(C)O)CC(C)O (stereo not given) | inactive | 
CCOCCOCCOCCO | inactive | 
C[C@](N)(Cc1ccc(O)c(O)c1)C(=O)O | inactive | 
